Results filed as inconclusive are left out. Active and inactive are the calls of the source. Unless noted, the call rests on the fitted dose curve; in most records, active means well fitted curve in the direction sought with a large enough effect; inconclusive means small, poorly fitted or top-dose-only effect, or another doubt; inactive means no such curve, though single readings can be large; an effect the other way counts as inactive or inconclusive.
Legend:
[1] = target: Glutathione peroxidase 1 (Homo sapiens) (UniProt P07203); test: Primary qHTS Assay for Inhibitors of Recombinant Selenoprotein Glutathione Peroxidase 1 (GPX1) (AID 1845191); further: nearly all actives have a fitted effect of over 65% in size; further: potency means the concentration at half of the fitted maximal effect
Glutathione peroxidase 1 (Homo sapiens), sequence (P07203 whole entry, looked up): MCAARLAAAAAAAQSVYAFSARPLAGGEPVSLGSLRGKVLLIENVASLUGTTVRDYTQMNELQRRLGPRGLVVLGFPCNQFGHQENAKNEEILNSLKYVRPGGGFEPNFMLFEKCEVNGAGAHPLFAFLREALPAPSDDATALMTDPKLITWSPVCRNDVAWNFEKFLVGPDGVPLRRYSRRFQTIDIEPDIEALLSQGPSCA
Procedure, shortened: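 10 nM GPX1 + cpd, 30 min RT; start w/ 1 mM GSH, 0.5 mM cumene hydroperoxide, 0.5 mM NADPH, 100 nM GR, 0.01% BSA; buffer 50 mM Tris-HCl pH 7.5, 2 mM EDTA, 150 mM NaCl; Fl 340/450, 0 & 15 min.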

[2] = target: Phospholipid hydroperoxide glutathione peroxidase GPX4 (Homo sapiens) (UniProt P36969); test: Primary qHTS Assay for Inhibitors of Recombinant Selenoprotein Glutathione Peroxidase 4 (GPX4) (AID 1845192); further: nearly all actives have a fitted effect of over 65% in size; on activity change, negative = inhibition: series mostly up to about 50 µM; on the % scale 0 is the no-effect control and ±100 the full control effect
Phospholipid hydroperoxide glutathione peroxidase GPX4 (Homo sapiens), sequence (P36969 whole entry, looked up): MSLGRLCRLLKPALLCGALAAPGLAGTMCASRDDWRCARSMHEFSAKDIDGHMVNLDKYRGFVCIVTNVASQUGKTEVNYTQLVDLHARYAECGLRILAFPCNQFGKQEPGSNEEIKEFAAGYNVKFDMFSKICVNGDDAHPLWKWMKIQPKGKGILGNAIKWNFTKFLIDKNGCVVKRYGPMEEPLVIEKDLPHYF
Procedure, shortened: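 NADPH consumption, followed by fluorescence at 340/450 nm between 0 and 15 min, reports GPX4 activity via coupled glutathione reductase (100 nM). Enzyme 200 nM was pre-exposed to compound 30 min; 0.5 mM cumene hydroperoxide and 1 mM GSH served as substrates.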

[3] = target: Luciferin 4-monooxygenase (Photinus pyralis) (UniProt P08659); test: Primary firefly luciferase (FLuc) qHTS assay for identification of artifact compounds. (AID 1845220); further: nearly all actives have a fitted effect of over 60% in size;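 on activity change, negative = inhibition: series mostly up to about 54 µM; plate controls were DMSO vehicle for no effect and no enzyme for full effect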
Procedure, shortened: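 FLuc 10 nM; luciferin 10 uM; ATP 10 uM; Tris-acetate pH 7.6, Mg-acetate 10 mM; 15 min RT preincubation; 5 min reaction; luminescence.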

[4] = Primary fluorescence-based thiol-reactive (MSTI) qHTS assay for identification of artifact compounds. (AID 1845221); further: nearly all actives have a fitted effect of over 65% in size; further: potency means the concentration at half of the fitted maximal effect;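 on activity change, negative = thiol reactive: series mostly up to about 54 µM; thiol-reactive compounds lower the probe fluorescence signal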
Procedure, shortened: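 Probe: MSTI 4 uM, PBS pH 7.4, 2% DMSO. Incubation 1 h, RT, light-protected. Readout fluorescence 525/598 nm.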

[5] = Primary redox qHTS assay for identification of artifact compounds. (AID 1845223);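 further: 0% = DMSO and 100% = reference compound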
Procedure, shortened: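 Amplex Red (25 uM) and HRP (250 mU/mL) in HBSS, with compounds for 15 min, then 250 uM DTT for 30 min, room temperature, dark. Fluorescence 525/598 nm read; normalized to DMSO and 10 uM DA3003; Hill fit.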

[6] = test system: Nanoluciferase (engineered Oplophorus gracilirostris luciferase); test: Primary Nanoluciferase (NLuc) qHTS assay for identification of artifact compounds. (AID 1845222);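 further: NLuc secreted into diluted conditioned medium of S16 cells; series mostly up to about 54 µM; 0% = DMSO and -100% = no enzyme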
Procedure, shortened: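 NLuc from S16 cell medium (1:55) plus test compounds, 15 min, room temperature. Luminescence after Nano-Glo (1:100) addition, 5 min.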

[7] = qHTS drug screen for cell cycle checkpoint inhibitors in PARPi-resistant BRCA-mutant ovarian cancer cell lines. (AID 1963452; calls by dose curve; further: potency means the concentration at half of the fitted maximal effect); conditions: PEO1/OlaR viability, CellTiter-Glo luminescence, 96 h; for Z-AUC: stronger effect = lower value
Procedure, shortened: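 PEO1, PEO4 and PEO1/OlaR ovarian cancer cells, 600 per well, exposed 96 h at 37C to a dilution series. Viability read by CellTiter-Glo luminescence, normalized to DMSO and empty wells; activity summarized as Z-AUC.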

[8] = measured here: PEO1 parental Z-AUC

CC1=CCC2C(C)(CO)CCCC2(CO)C1CO (stereo unspecified)
active: Potency [4] 13.4 µM
inactive: Potency [1] | Potency [2] | Potency [3] | Potency [5]

CCN(c1cc(C#CCN2CCOCC2)cc(C(=O)NCc2c(C)cc(C)[nH]c2=O)c1C)C1CCC(N(C)CCOC)CC1 (stereo unspecified)
inactive: Potency [1] | Potency [2] | Potency [3] | Potency [4] | Potency [6] | Z-AUC [7] 0.159
1.36: Z-AUC ([7]; measured here: PEO4 Z-AUC)
1.88: Z-AUC [7, 8]

C[C@H]1CN(C[C@H](Cc2ccccc2)C(=O)NCC(=O)O)CC[C@@]1(C)c1cccc(O)c1
inactive: Potency [1] | Potency [2] | Potency [3] | Potency [4] | Potency [6] | Potency [5] | Z-AUC [7] -0.66
-0.254: Z-AUC [7, 8]
-0.529: Z-AUC ([7]; measured here: PEO4 Z-AUC)

CO[C@@H]1COCC[C@@H]1N[C@@H]1CC[C@@](C(=O)N2CCc3ncc(C(F)(F)F)cc3C2)(C(C)C)C1
inactive: Potency [1] | Potency [2] | Potency [3] | Potency [4] | Potency [6] | Potency [5] | Z-AUC [7] 0.278
1.21: Z-AUC [7, 8]
1.12: Z-AUC ([7]; measured here: PEO4 Z-AUC)

CC(C)Nc1cc(-c2c[nH]c(C(=O)N[C@H](CO)c3cccc(Cl)c3)c2)c(Cl)cn1
-1.89: Z-AUC [7, 8]
active: Potency [7] 8.71 µM
-1.82: Z-AUC ([7]; measured here: PEO4 Z-AUC)
inactive: Potency [1] | Potency [2] | Potency [3] | Potency [4] | Potency [6] | Potency [5]

C[C@@H]1O[C@@H](O[C@H]2[C@H](O[C@H]3[C@H](O[C@H]4CC[C@@]5(C=O)C(CC[C@]6(C)C5CC=C5C7CC(C)(C)C[C@@H](O)[C@]7(C)CC[C@]56C)C4(C)C)O[C@H](C(=O)O)[C@@H](O)[C@@H]3O)OC[C@@H](O)[C@@H]2O)[C@H](O)[C@H](O)[C@H]1O (stereo partly specified)
inactive: Potency [1] | Potency [2] | activity change, negative = inhibition [3] 0.64% [at 11.6 µM] | activity change, negative = thiol reactive [4] 114% [at 11.5 µM] | redox activity (% of DA3003) [5] 8.98% [at 11.5 µM]

Cc1ccc(C(=O)Nc2ccc(Oc3cc4cnn(C)c4cc3-c3cn[nH]c3)c(F)c2)c(=O)n1-c1ccc(F)cc1
0.144: Z-AUC [7, 8]
-0.211: Z-AUC ([7]; measured here: PEO4 Z-AUC)
inactive: Potency [1] | Potency [2] | Potency [3] | Potency [4] | Potency [6] | Potency [5] | Z-AUC [7] -0.0237

CC1(C)C(=O)C(C)(C)c2cc(C(=O)Nc3ccc(C(=O)O)cc3)ccc21
inactive: Potency [1] | Potency [2] | Potency [3] | Potency [4] | Potency [5]

CC/C=C/CC1=C(CCCCCCCC(=O)O)CCC1=O
inactive: Potency [1] | Potency [2] | Potency [3] | Potency [4] | Potency [5]

CC(/C=C/C1(O)C(C)(C)CC(O)CC1(C)O)OC1OC(CO)C(O)C(O)C1O (stereo unspecified)
inactive: Potency [1] | Potency [2] | Potency [3] | Potency [6]

COCC(=O)N1CCc2cc(-c3csc(NC(=O)c4cc(OC)cc(OC)c4)n3)ccc21
inactive: Potency [1] | Potency [2] | Potency [3] | Potency [4] | Potency [5]

C=C1CCC2[C@@](C)(C=O)CCC[C@]2(C)[C@H]1CC/C(C)=C/CO (stereo partly specified)
inactive: Potency [1] | Potency [2] | Potency [3] | Potency [6]

CN1C(=O)N[C@@H](Cc2c[nH]c3c(Cl)cccc23)C1=O
-0.721: Z-AUC ([7]; measured here: PEO4 Z-AUC)
inactive: Potency [1] | Potency [2] | Potency [3] | Potency [4] | Potency [5] | Z-AUC [7] -0.9
-0.75: Z-AUC [7, 8]

CC12CCC3C(C)(C)C(O)CCC3(C)C1Cc1c(oc(C(=O)O)cc1=O)O2 (stereo unspecified)
inactive: Potency [1] | Potency [2] | Potency [3] | Potency [6]

COc1cc(/C=C/C(=O)O[C@H]2[C@H](OC(=O)/C=C/c3cc(OC)c(O)c(OC)c3)O[C@H](CO[C@@H]3O[C@H](CO)[C@@H](O)[C@H](O)[C@H]3O)[C@@H](O)[C@@H]2O)ccc1O
inactive: Potency [1] | Potency [2] | Potency [3] | Potency [4] | Potency [5]

COc1cc(C2Oc3c(OC)cc(/C=C/C(=O)OC[C@H]4O[C@@H](OC(C)(C)C(=O)O)[C@H](O)[C@@H](O)[C@@H]4O)cc3C2CO)ccc1O (stereo partly specified)
inactive: Potency [1] | Potency [2] | Potency [3] | Potency [4] | Potency [5]

COc1ccccc1CC(C(=O)O)N(C)C(=O)c1ccccc1 (stereo unspecified)
inactive: Potency [1] | Potency [2] | Potency [3] | Potency [6] | Potency [5]

CCC(=O)NS(=O)(=O)c1ccc(-c2c(-c3ccccc3)noc2C)cc1
-1.33: Z-AUC ([7]; measured here: PEO4 Z-AUC)
-1.08: Z-AUC [7, 8]
inactive: Potency [1] | Potency [2] | Potency [3] | Potency [4] | Potency [5] | Z-AUC [7] -0.948

C=C1[C@@H]2[C@H]3OC(=O)C(=C)[C@@H]3CC[C@@](C)(O)[C@@H]2C[C@@H]1O[C@@H]1O[C@H](CO)[C@@H](O)[C@H](O)[C@H]1O
inactive: Potency [1] | Potency [2] | Potency [3] | Potency [6]

CCOc1cc2ncc(C#N)c(Nc3ccc(OCc4ccccn4)c(Cl)c3)c2cc1NC(=O)/C=C/CN(C)C
-0.0482: Z-AUC ([7]; measured here: PEO4 Z-AUC)
inactive: Potency [1] | Potency [2] | Potency [3] | Potency [4] | Z-AUC [7] 0.57
0.366: Z-AUC [7, 8]

NCCOCCOCCNC(=O)Cc1ccc(Nc2nc(NCc3ccc(F)cc3)nc(NCC3CCCCC3)n2)cc1
inactive: Potency [1] | Potency [2] | Potency [3] | Potency [6]

COc1ccc2c(c1O)OC[C@H]1c3ccc(O)cc3O[C@@H]21
inactive: Potency [1] | Potency [2] | Potency [3] | Potency [6]

CCc1cc2c(=O)c(-c3nc4ccccc4s3)coc2c(CN2CCCCC2)c1O
active: Potency [1] 11.1 µM
inactive: Potency [2] | Potency [3] | Potency [4] | Potency [5]

CC1=C2CC3OC3(C)CCC3OC3(C)CC2OC1=O (stereo unspecified)
inactive: Potency [1] | Potency [2] | Potency [3] | Potency [4] | Potency [5]
